Measured values published in the supplement of paper PMC10849652.
The full data set covers some 7,900 targets. This sample favours those with a hit. About 0.6% of all pairs of compound and target were hits.

Experiments:
Assay in all cases: log2 fold change, soluble protein after heating vs DMSO (PISA); higher = thermal stabilisation; K562 cells, 10 uM, 30 min; active = over 0.2 and 3.5 SD of the protein, either way, in both replicates (recomputed)
[1] = target: ZNF217 (UniProt O75362)
Procedure, shortened: (§1)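 K562 cells at 2×10^6 cells/mL were treated with 10 μM compound for 30 min. Aliquots were heated for 3 min across 48°C-58°C, pooled, and extracted in PBS with 0.5% NP-40 at 4°C; soluble protein was the supernatant after 21,000xg for 90 min. Soluble protein was quantified by TMTpro 16plex LC-MS/MS with channel sums equalised, and reported as log2 fold change in thermal stability against DMSO controls, with values from duplicates.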

[2] = target: ZNF239 (UniProt Q16600)
Procedure, shortened: as §1

[3] = target: ZNF277 (UniProt Q9NRM2)
Procedure, shortened: as §1

[4] = target: ZNF579 (UniProt Q8NAF0)
Procedure, shortened: as §1

[5] = target: ZNF580 (UniProt Q9UK33)
Procedure, shortened: as §1

[6] = target: ZNF609 (UniProt O15014)
Procedure, shortened: as §1

[7] = target: ZNF622 (UniProt Q969S3)
Procedure, shortened: as §1

[8] = target: ZRANB2 (UniProt O95218)
Procedure, shortened: as §1

[9] = target: ZW10 (UniProt O43264)
Procedure, shortened: as §1

[10] = target: ZWILCH (UniProt Q9H900)
Procedure, shortened: as §1

[11] = target: ZYG11B (UniProt Q9C0D3)
Procedure, shortened: as §1

[12] = target: ZNF511 isoform 1 (UniProt Q8NB15)
Procedure, shortened: as §1

Measured: log2 fold change

Chain of ZYG11B (Q9C0D3 whole entry, looked up): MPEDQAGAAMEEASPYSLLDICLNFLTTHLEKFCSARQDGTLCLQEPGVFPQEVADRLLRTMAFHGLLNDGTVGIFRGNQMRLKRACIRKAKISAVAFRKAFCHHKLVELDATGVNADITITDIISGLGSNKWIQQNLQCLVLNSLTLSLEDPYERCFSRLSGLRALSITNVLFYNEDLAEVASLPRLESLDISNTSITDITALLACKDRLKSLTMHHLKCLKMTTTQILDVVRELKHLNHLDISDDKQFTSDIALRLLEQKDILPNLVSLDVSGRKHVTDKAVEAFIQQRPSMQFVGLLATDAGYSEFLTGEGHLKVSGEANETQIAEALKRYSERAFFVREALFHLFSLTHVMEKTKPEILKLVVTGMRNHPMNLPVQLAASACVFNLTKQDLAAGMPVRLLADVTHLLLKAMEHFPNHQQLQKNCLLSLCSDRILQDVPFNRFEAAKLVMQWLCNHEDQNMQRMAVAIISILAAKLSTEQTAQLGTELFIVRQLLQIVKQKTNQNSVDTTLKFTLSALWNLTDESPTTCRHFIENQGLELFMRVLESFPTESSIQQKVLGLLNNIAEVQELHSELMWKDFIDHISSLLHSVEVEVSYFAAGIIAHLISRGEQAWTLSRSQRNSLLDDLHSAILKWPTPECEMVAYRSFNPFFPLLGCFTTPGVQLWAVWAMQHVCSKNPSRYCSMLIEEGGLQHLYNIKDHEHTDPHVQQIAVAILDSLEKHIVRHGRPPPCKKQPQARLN
Chain of ZNF239 (Q16600 whole entry, looked up): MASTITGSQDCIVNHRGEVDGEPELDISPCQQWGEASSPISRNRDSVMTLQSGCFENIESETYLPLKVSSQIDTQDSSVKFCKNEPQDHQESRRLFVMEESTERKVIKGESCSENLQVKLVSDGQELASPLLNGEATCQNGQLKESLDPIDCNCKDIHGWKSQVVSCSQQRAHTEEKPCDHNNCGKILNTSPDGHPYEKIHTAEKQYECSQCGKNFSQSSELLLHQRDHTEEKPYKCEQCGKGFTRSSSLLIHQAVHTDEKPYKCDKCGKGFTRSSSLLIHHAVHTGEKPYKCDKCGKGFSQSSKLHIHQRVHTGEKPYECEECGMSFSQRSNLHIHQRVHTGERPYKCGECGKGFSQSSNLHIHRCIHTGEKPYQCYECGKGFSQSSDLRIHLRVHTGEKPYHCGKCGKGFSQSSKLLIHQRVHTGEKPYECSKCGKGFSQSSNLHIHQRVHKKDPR
Chain of ZNF622 (Q969S3 whole entry, looked up): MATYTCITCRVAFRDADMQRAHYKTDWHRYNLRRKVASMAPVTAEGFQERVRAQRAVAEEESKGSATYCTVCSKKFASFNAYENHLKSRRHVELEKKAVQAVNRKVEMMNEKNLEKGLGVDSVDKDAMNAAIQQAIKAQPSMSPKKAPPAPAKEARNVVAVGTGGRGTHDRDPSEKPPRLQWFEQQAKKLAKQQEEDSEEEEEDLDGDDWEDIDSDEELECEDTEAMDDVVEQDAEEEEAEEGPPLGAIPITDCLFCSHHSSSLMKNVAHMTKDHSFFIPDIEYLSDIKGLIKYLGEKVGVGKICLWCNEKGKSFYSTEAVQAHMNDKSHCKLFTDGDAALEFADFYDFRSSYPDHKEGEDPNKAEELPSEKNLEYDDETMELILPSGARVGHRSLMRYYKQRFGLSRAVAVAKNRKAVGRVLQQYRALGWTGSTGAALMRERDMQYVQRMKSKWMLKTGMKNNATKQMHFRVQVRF
Chain of ZNF511 isoform 1 (Q8NB15 whole entry, looked up, canonical isoform): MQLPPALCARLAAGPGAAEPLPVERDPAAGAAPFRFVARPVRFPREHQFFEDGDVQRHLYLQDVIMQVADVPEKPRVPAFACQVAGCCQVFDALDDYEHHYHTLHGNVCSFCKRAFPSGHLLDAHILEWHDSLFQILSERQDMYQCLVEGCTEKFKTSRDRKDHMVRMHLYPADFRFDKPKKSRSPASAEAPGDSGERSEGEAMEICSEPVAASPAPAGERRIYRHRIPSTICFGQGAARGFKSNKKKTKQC
Chain of ZNF580 (Q9UK33 whole entry, looked up): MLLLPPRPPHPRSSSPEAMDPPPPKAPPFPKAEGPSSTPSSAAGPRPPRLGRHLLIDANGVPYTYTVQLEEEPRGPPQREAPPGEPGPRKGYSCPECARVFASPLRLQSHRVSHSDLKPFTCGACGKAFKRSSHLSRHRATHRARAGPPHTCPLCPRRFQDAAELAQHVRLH
Chain of ZNF579 (Q8NAF0 whole entry, looked up): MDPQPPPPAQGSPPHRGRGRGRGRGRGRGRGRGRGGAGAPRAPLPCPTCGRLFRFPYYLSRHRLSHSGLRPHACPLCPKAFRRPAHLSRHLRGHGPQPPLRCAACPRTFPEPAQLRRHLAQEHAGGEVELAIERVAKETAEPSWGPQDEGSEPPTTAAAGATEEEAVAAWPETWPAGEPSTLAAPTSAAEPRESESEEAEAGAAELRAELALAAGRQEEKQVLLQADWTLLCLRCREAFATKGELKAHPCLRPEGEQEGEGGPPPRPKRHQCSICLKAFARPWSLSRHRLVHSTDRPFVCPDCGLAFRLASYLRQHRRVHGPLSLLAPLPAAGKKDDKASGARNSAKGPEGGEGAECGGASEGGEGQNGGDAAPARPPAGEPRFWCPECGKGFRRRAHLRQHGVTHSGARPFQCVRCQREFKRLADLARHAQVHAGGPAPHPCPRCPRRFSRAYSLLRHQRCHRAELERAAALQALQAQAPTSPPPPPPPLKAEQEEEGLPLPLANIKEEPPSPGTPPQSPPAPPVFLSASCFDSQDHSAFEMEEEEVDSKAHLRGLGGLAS
Chain of ZRANB2 (O95218 whole entry, looked up): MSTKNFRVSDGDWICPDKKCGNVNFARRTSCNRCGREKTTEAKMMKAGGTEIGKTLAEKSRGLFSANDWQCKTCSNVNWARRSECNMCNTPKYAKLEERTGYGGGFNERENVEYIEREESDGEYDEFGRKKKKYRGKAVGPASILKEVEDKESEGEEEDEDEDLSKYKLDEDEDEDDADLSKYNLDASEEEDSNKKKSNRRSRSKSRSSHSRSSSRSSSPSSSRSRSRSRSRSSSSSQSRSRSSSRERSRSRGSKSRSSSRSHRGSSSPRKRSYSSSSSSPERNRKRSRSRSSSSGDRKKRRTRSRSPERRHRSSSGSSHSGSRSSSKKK
Chain of ZNF609 (O15014 whole entry, looked up): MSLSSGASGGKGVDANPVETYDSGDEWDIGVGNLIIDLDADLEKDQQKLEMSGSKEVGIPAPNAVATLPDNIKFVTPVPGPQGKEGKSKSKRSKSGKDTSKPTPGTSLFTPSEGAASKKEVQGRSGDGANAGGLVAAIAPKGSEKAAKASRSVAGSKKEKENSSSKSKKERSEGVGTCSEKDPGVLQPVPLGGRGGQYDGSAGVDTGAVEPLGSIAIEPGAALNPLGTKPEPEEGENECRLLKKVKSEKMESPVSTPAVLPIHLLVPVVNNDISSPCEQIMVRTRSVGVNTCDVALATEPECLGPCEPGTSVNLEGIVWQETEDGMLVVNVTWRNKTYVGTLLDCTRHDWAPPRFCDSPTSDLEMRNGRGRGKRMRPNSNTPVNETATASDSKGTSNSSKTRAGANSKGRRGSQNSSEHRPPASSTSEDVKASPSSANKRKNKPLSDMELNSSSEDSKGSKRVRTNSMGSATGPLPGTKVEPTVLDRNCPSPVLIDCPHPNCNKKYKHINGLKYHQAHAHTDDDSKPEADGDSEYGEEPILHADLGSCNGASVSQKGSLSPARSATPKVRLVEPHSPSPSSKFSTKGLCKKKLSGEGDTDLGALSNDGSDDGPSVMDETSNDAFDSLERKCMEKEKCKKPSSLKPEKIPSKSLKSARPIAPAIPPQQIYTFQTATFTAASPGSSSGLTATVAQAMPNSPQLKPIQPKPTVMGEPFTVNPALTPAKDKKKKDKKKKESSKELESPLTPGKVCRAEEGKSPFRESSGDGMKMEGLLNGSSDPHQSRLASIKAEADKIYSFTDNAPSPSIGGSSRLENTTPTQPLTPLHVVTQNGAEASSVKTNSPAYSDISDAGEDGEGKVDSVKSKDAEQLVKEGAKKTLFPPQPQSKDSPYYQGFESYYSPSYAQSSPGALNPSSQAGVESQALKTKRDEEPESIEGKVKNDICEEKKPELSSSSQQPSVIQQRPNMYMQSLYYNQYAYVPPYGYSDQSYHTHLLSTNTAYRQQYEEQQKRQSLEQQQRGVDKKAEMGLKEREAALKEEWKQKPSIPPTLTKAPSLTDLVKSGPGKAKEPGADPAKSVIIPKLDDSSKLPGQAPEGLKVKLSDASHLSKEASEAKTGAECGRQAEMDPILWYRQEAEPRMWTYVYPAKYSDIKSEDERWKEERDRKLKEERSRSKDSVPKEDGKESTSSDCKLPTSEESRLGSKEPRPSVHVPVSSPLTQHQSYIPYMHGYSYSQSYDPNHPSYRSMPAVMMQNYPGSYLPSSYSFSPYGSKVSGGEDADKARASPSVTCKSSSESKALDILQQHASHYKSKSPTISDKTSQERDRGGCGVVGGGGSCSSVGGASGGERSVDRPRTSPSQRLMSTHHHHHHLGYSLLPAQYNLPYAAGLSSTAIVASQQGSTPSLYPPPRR
Chain of ZWILCH (Q9H900 whole entry, looked up): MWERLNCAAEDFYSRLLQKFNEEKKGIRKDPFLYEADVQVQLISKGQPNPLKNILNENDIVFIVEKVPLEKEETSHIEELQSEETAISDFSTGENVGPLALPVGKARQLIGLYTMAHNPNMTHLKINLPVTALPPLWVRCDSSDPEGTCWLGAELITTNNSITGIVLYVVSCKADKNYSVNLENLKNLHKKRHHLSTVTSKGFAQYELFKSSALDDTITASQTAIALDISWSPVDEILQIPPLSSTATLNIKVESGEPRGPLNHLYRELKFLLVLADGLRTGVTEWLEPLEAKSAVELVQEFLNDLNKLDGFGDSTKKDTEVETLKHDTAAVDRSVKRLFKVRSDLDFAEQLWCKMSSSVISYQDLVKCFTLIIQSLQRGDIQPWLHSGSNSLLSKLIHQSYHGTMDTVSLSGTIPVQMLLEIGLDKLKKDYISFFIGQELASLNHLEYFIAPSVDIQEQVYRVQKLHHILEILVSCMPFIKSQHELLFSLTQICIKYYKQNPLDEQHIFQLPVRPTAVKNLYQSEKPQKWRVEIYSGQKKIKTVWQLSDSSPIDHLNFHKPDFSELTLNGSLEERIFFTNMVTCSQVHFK

Cc1nc(Nc2ncc(C(=O)Nc3c(C)cccc3Cl)s2)cc(N2CCN(CCO)CC2)n1 [dasatinib]
inactive: [1] -0.136 | [2] -0.074 | [3] 0.019 | [4] -0.148 | [5] -0.085 | [6] 0 | [7] 0.012 | [8] 0.078 | [9] -0.124 | [10] -0.05 | [11] -0.017

COC(=O)N[C@@H](C)CNc1nccc(-c2cn(C(C)C)nc2-c2cc(Cl)cc(NS(C)(=O)=O)c2F)n1 [encorafenib]
inactive: [1] -0.054 | [3] -0.259 | [12] -0.03 | [4] -0.187 | [5] 0.143 | [6] -0.082 | [7] 0.01 | [8] -0.066 | [9] 0.094 | [10] 0.076 | [11] -0.055

CS(=O)(=O)N1CCN(Cc2cc3nc(-c4cccc5[nH]ncc45)nc(N4CCOCC4)c3s2)CC1 [pictilisib]
inactive: [1] -0.038 | [2] -0.249 | [3] -0.249 | [4] 0.02 | [5] -0.037 | [6] 0.107 | [7] 0.144 | [8] 0.01 | [9] 0.005 | [10] -0.026 | [11] 0.104

COc1ccc(Cn2ccc3ccc(C(=O)NO)cc32)cc1
inactive: [1] -0.024 | [2] -0.178 | [3] -0.073 | [4] 0.056 | [5] -0.134 | [6] -0.034 | [7] -0.033 | [8] -0.022 | [9] -0.004 | [10] 0.019 | [11] 0.052

CCn1cc(-c2ccnc3[nH]c(-c4cccc(CN(C)C)c4)cc23)c(-c2ccc(NC(=O)N(C)C)cc2)n1
inactive: [1] 0.036 | [2] 0.095 | [3] 0.01 | [4] 0.091 | [5] 0.092 | [6] 0.097 | [7] -0.077 | [8] 0.022 | [9] 0.022 | [10] 0.01 | [11] -0.085

CN1CCN(CCOc2cc(OC3CCOCC3)c3c(Nc4c(Cl)ccc5c4OCO5)ncnc3c2)CC1 [saracatinib]
inactive: [1] -0.083 | [2] 0.052 | [3] -0.276 | [4] -0.025 | [5] 0.108 | [6] 0.047 | [7] -0.005 | [8] 0.044 | [9] -0.031 | [10] -0.012 | [11] -0.051

C[C@H](Nc1ncnc2nc[nH]c12)c1cc2cccc(Cl)c2c(=O)n1-c1ccccc1 [duvelisib]
inactive: [1] 0.108 | [2] 0.038 | [3] -0.107 | [4] -0.031 | [5] -0.078 | [6] 0.073 | [7] 0.065 | [8] -0.02 | [9] -0.002 | [10] 0.044 | [11] 0.062

Cc1ccc(-n2nc(C(C)(C)C)cc2NC(=O)Nc2ccc(OCCN3CCOCC3)c3ccccc23)cc1 [doramapimod]
inactive: [1] -0.027 | [2] 0.069 | [3] 0.123 | [4] 0.11 | [5] 0.165 | [6] 0.036 | [7] 0.009 | [8] -0.014 | [9] 0.048 | [10] -0.002 | [11] 0.036

O=C(CCCCCCC(=O)Nc1ccccc1)NO [vorinostat]
inactive: [1] 0.056 | [2] 0.275 | [3] -0.022 | [4] -0.032 | [5] -0.064 | [6] -0.128 | [7] -0.049 | [8] -0.03 | [9] 0.085 | [10] 0.056 | [11] 0.053

CNCc1ccc(-c2[nH]c3cc(F)cc4c3c2CCNC4=O)cc1 [rucaparib]
inactive: [1] -0.025 | [3] 0 | [12] -0.006 | [4] 0.01 | [5] 0.136 | [6] -0.034 | [7] -0.194 | [8] -0.034 | [9] 0.128 | [10] -0.051 | [11] 0.061

c1cn2cc(-c3ccc4cn[nH]c4c3)nc(Nc3ccc(N4CCOCC4)cc3)c2n1 [entospletinib]
inactive: [1] 0.011 | [3] 0.031 | [12] 0.1 | [4] -0.14 | [5] 0.004 | [6] -0.111 | [7] 0.021 | [8] 0.037 | [9] 0.063 | [10] 0.022 | [11] 0.068

CC[C@@H]1C(=O)N(C)c2cnc(Nc3ccc(C(=O)NC4CCN(C)CC4)cc3OC)nc2N1C1CCCC1
inactive: [1] 0.029 | [3] 0.328 | [12] -0.041 | [4] -0.017 | [5] 0.037 | [6] 0.047 | [7] 0.069 | [8] 0.022 | [9] -0.197 | [10] -0.078 | [11] -0.031

CN1CCC(CNc2ccc3ncc(-c4cccc(OC(F)(F)F)c4)n3n2)CC1
inactive: [1] -0.081 | [2] -0.063 | [3] 0.077 | [4] 0.103 | [5] 0.054 | [6] -0.134 | [7] 0.03 | [8] 0.01 | [9] -0.108 | [10] -0.085 | [11] -0.113

O=C(Nc1nc2ccccc2n1CCN1CCOCC1)c1cccc([N+](=O)[O-])c1 [IRAK-1-4 Inhibitor I]
inactive: [1] 0.052 | [2] 0.154 | [3] -0.346 | [4] -0.096 | [5] 0.051 | [6] -0.031 | [7] 0.004 | [8] -0.008 | [9] -0.076 | [10] -0.042 | [11] 0.044

Cn1c2cc(S(C)=O)sc2c2cnn(Cc3cccc(N)c3)c(=O)c21 (stereo not drawn)
inactive: [1] 0.237 | [2] 0.34 | [3] 0.084 | [4] 0.008 | [5] 0.259 | [6] 0.021 | [7] -0.061 | [8] -0.006 | [9] 0.115 | [10] -0.04 | [11] -0.053

Cc1cccc(CC(=O)N2CCc3c2ccc(-c2cn(C)c4ncnc(N)c24)c3F)n1
inactive: [1] 0.008 | [2] 0 | [3] 0.045 | [4] -0.101 | [5] -0.045 | [6] -0.22 | [7] -0.019 | [8] -0.065 | [9] 0.034 | [10] 0.027 | [11] -0.031

NC(=O)Nc1cc(-c2cccc(F)c2)sc1C(=O)N[C@H]1CCCNC1
inactive: [1] 0.016 | [2] 0.015 | [12] 0.007 | [4] -0.008 | [5] 0.123 | [6] 0.061 | [7] -0.028 | [8] 0.076 | [9] -0.021 | [10] 0 | [11] -0.033

CON(C)C(=O)N1N=C(c2cc(F)ccc2F)S[C@@]1(CCCN)c1ccccc1 [filanesib]
inactive: [1] -0.045 | [2] 0.051 | [12] 0.019 | [4] 0.181 | [5] 0.152 | [6] 0.049 | [7] -0.101 | [8] 0 | [9] 0.052 | [10] 0.016 | [11] 0.014

CNc1nc(-c2ccc3c(N)n[nH]c3c2)cc(N2C[C@@H](C(=O)NC3CCCCC3)CC[C@H]2C)n1
inactive: [1] -0.183 | [2] -0.055 | [3] 0.11 | [4] 0.089 | [5] 0.128 | [6] -0.004 | [7] -0.019 | [8] -0.066 | [9] 0.009 | [10] -0.037 | [11] 0.002

C[C@@H](Oc1cc(-c2cnn(C3CCNCC3)c2)cnc1N)c1c(Cl)ccc(F)c1Cl [crizotinib]
inactive: [1] -0.121 | [2] -0.124 | [3] -0.181 | [4] 0.112 | [5] 0.164 | [6] -0.113 | [7] -0.029 | [8] 0.014 | [9] -0.137 | [10] -0.068 | [11] -0.031

Cc1cc(Nc2cc(CN3CCOCC3)c3nc(C)c(Cc4ccc(Cl)cc4F)n3n2)n[nH]1 [gandotinib]
inactive: [1] -0.098 | [2] -0.267 | [3] 0.041 | [4] 0.036 | [5] 0.041 | [6] -0.073 | [7] 0.075 | [8] 0.064 | [9] -0.108 | [10] -0.12 | [11] 0.093

Cc1cccc(-c2[nH]c(C(C)(C)C)nc2-c2ccc3nccnc3c2)n1
inactive: [1] 0.01 | [2] 0.013 | [3] -0.107 | [4] -0.073 | [5] -0.183 | [6] 0.014 | [7] 0.008 | [8] -0.05 | [9] 0.006 | [10] 0 | [11] -0.039

O=C(CCCCCCNC(=O)c1cnc(N(c2ccccc2)c2ccccc2Cl)nc1)NO [citarinostat]
inactive: [1] -0.004 | [3] 0.306 | [12] 0.054 | [4] -0.089 | [5] -0.013 | [6] 0.083 | [7] -0.011 | [8] -0.031 | [9] 0.033 | [10] 0.104 | [11] -0.043
